# According to PubChem BioAssay AID1321 (The Scripps Research Institute Molecular Screening Center, 2008):
# Among all 220,000 compounds or so, about 2,600 (1.2%) were called active. The list comes from a sample in which actives are over-represented; it also holds similar structures and randomly drawn compounds. Values without a mark were called inactive.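 Rule for the calls: active = activation above the mean of all tested compounds plus 3 SD, set per screening run (cut at about 8.8% in these data); inactive = the rest.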
# Biological target: Wee1-like protein kinase (Homo sapiens) (UniProt P30291)
# Test: compounds stabilizing Wee1-luciferase fusion – cell-based, HeLa, Wee1K328M-luciferase, luminescence, primary screen (AID 1321);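 note: cells exposed to compound for 20 h before luminescence read; 0% = DMSO alone and 100% = MG132 at 30 µM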
# Details: HeLa Luc-Wee1K328M stability, at 5 µM, stronger effect = higher value, 100% = proteasome inhibitor MG132 effect
row,SMILES,reporter increase
1,COc1cccc(-c2nc3cc(C)ccc3o2)c1,1.41%
2,CC12C(=O)N(c3ccccc3)C(=O)C1C(c1ccccc1)N1CCCN12 (stereo not given),1.06%
3,O=C(NC(=O)c1cc(OCC(F)(F)F)ccc1OCC(F)(F)F)Nc1ccccc1,-0.42%
4,Oc1ccc(-c2nnc(Nc3ccccc3)c3ccccc23)cc1,-2.97%
5,CC(C)(C)C(=O)Cn1c(NCCO)nc2ccccc21,-0.8%
6,CCC(=O)Nc1ccc(C(=O)Nc2cccc(OC)c2)cc1,0.16%
7,CCOC(=O)Cc1cc(=O)[nH]c(/N=C(\N)Nc2ccc(OC)cc2)n1,0.86%
8,Cc1cccc(N2CCN(Cc3nc(C4CC4)no3)CC2)n1,-3.23%
9,Cn1cc(S(=O)(=O)NC(c2ccccc2)c2ccccc2)c(=O)n(C)c1=O,-2.84%
10,O=[N+]([O-])/C=C1\CCCCCN1,-2.66%
11,CCC1=NN2C(=N)/C(=C/c3cc(C)n(-c4ccccc4)c3C)C(=O)N=C2S1,4.73%
12,CC(OC(=O)c1ccc(NS(=O)(=O)c2ccc3[nH]c(=O)[nH]c3c2)cc1)C(=O)Nc1cccc(Cl)c1Cl (stereo not given),24.1% (active)
13,Cc1ccc(NNC(=O)c2c(F)cccc2Cl)cc1Cl,0.76%
14,COc1ccccc1N1CCN(C(=O)c2cn(-c3ccccc3)nc2-c2cccnc2)CC1,-0.84%
15,OCCC1CN(Cc2cccc(O)c2)CCN1CCc1ccccc1 (stereo not given),-3.15%
16,COC(=O)c1sccc1NN1C(=O)c2ccccc2C1=O,-2.49%
17,Cc1ccsc1/C=N/Nc1ccc(Cl)nn1,1.78%
18,O=C(CSc1nn(-c2ccc(F)cc2)c(=S)s1)NC1CCS(=O)(=O)C1 (stereo not given),0.51%
19,CC(=O)c1cc(C#N)c(SCC(=O)C(C)(C)C)nc1C,0.58%
20,CCn1c2ccccc2c2cc(NC(=O)COC(=O)c3ccccc3Br)ccc21,1.86%
21,COc1cc(/C=C2/C(=O)NN(c3ccc(F)cc3)C2=O)cc([N+](=O)[O-])c1O,-0.14%
22,O=C(O)[C@@H]1CCCN1c1ncnc2sc3c(c12)CCC3,3.81%
23,O=C(CCc1ccccc1)NNc1ccc(F)cc1,1.37%
24,Nc1c(C(=O)NCc2ccccc2)sc2nc3c(cc12)C(=O)CCC3,2.8%
25,CC(C)OC(=O)c1sc2nc3c(cc2c1N)C(=O)CCC3,11.6% (active)

row,SMILES,reporter increase
1,COc1ccccc1C(=O)n1nc(-c2ccccc2)nc1N,0.74%
2,Cc1cc(C)c2nc(NC(=O)c3ccc4c(c3)OCO4)sc2c1,-0.87%
3,CC(C)c1cc(CN2CCOCC2)cc(C(C)C)c1O,1.64%
4,Cc1ccc(NC(=S)Nc2ncccc2C)c(C)c1,11.8% (active)
5,NC1=NC(=O)C(Cc2cccc(Cl)c2)S1 (stereo not given),-3.99%
6,Cc1ccc(NC(=O)OCCNC(=O)c2ccncc2)cc1,14.4% (active)
7,COc1cccc(/C=N/NC(=O)CNC(=O)c2ccc(S(=O)(=O)N3CCOCC3)cc2)c1OC,12.4% (active)
8,CSCCC(NS(=O)(=O)c1ccc2c(c1)oc(=O)n2C)C(=O)NCc1ccccc1 (stereo not given),5.59%
9,CCOc1ccc(N2CC(C(=O)N/N=C/c3sccc3C)CC2=O)cc1 (stereo not given),-2.91%
10,O=C(COC(=O)c1cc(S(=O)(=O)N2CCCCC2)ccc1Cl)NCc1ccco1,5.36%
11,CC(=O)N1CCC(N(C(=O)Nc2ccc(Cl)cc2)C(C)C)CC1,-1.37%
12,NNC(=O)c1ccc(COCC(F)(F)C(F)F)cc1,2.09%
13,Nc1scc[n+]1Cc1cccc2cccnc12,4.15%
14,COc1ccc(NS(=O)(=O)c2ccc(N3CCOCC3)c(NC(=O)c3ccccc3Br)c2)cc1,0.37%
15,Cc1cc(C)nc(NC(=O)/C=C/c2ccc(Cl)cc2)n1,-2.67%
16,CC(=O)Nc1ccc(S(=O)(=O)NC(C)C(=O)OCC(=O)NC2CCCC2)cc1 (stereo not given),11.2% (active)
17,CN(CC(=O)Nc1ccc(F)cc1)CC(=O)Nc1ccc(Cl)c(S(=O)(=O)N2CCOCC2)c1,-2.59%
18,Cn1c(=O)c(=O)n(C)c2cc(S(=O)(=O)NCCN3CCN(c4ccccc4F)CC3)ccc21,3.58%
19,O=C(O)c1cc(Cl)c(Cl)cc1C(=O)Nc1cccc2ncccc12,-2.37%
20,CCN(CC(=O)Nc1ccc(Cl)c(S(=O)(=O)N(C)C)c1)Cc1nc2ccccc2c(=O)[nH]1,9.09% (active)
21,O=C1CC(Cc2ccc(Cl)cc2)C(=O)N1c1cc(Cl)ccn1 (stereo not given),2.19%
22,CCn1c2ccccc2c2cc(NC(=O)COC(=O)c3cc(S(=O)(=O)N4CCCCC4)ccc3Cl)ccc21,11.6% (active)
23,CCN(CC)CCNCC(=O)Nc1ccc(Oc2ccccc2)cc1,2.79%
24,CSc1nc2sc3c(c2c(=O)[nH]1)CCc1ccccc1-3,-0.01%
25,O=C(Nc1ccccc1)C1CC(=O)n2c(nc3ccccc32)N1 (stereo not given),-0.1%
